Source: PubChem BioAssay (NCI)
The panel holds about 79,000 compounds, 15% with a hit somewhere; the sample as a whole holds those more often. Unmarked numbers belong to inactive results. The source made the active and inactive calls. Cut-off read from the data, not from the text of the source: active = growth inhibition above about 70%; inactive = the rest.

assay: NCI Yeast Anticancer Drug Screen. Data for the mlh1 rad18 strain (AID 175); conditions: S. cerevisiae mlh1 rad18 strain growth inhibition; at 50.0 µM; active compounds read high
Procedure: Growth inhibition of yeast strains with defined genetic alterations is measured as a screen for potential anti-cancer activity. Selected strains with alterations in DNA damage repair or cell cycle control were exposed to compounds and growth inhibition was measured relative to vehicle treated controls. The strain used in this assay is mlh1 rad18

Question: With O=C1CC[C@@H](NC(=O)Cc2ccccc2)C(=O)N1 as the compound, how does the growth inhibition read?
Answer: -9.1%

Question: For C=C1C(=O)OC2(CCCCC)CCCCC12 (stereo not given), which growth inhibition is on record?
Answer: -10.5%

Question: For NC1=NOC(=O)C1c1ccccc1 (stereo not given), which growth inhibition is on record?
Answer: -19.8%

Question: With CN(C(=O)C12C3C4C5C3C1(C(=O)O)C5C42)C(C)(C)C (stereo not given) as the compound, how does the growth inhibition read?
Answer: 25.9%

Question: With CC(=O)Nc1ccc(/C=C2\SC(=S)N(/C=C3/C(=O)N(c4ccccc4)N=C3C)C2=O)cc1 as the compound, how does the growth inhibition read?
Answer: 7%

Question: For NC(N)=N/N=C/c1c(Cl)nc2n1CCS2, which growth inhibition is on record?
Answer: -6.8%

Question: Which growth inhibition does the source give for Nc1ccc(C(=O)Nc2nccs2)cc1 here?
Answer: 4.75%

Question: For O=C(CC(=O)CC(O)(C(F)(F)F)C(F)(F)F)CC(O)(C(F)(F)F)C(F)(F)F, which growth inhibition is on record?
Answer: 78.2% (active)

Question: Which growth inhibition does the source give for CC(C)c1ccc(NC(=S)NCCO)cc1 here?
Answer: -10.9%

Question: For CC(O)C1NC(=S)N(c2ccccc2)C1=O (stereo not given), which growth inhibition is on record?
Answer: 46%

Question: Which growth inhibition does the source give for CCN(CC)c1ccc(NC(=O)CCl)cc1 here?
Answer: 8.2%

Question: For O=C(O)[C@@H]1[C@@H]2C[C@@H]3[C@H](OC(=O)[C@@H]31)[C@@H]2O, which growth inhibition is on record?
Answer: -41.4%

Question: Which growth inhibition does the source give for CS/C(=N/N=C(\C)c1ccccn1)[Se][Se]/C(=N/N=C(\C)c1ccccn1)SC here?
Answer: 30.9%

Question: With O=[N+]([O-])c1ccc(Cl)c(C(F)(F)F)c1 as the compound, how does the growth inhibition read?
Answer: -15.7%

Question: For O=C(CCl)Nc1cc(C(F)(F)F)ccc1Cl, which growth inhibition is on record?
Answer: 1.15%

Question: With Cc1cc(C)c(CN(C)C)c(CC(O)c2ccccc2)c1 (stereo not given) as the compound, how does the growth inhibition read?
Answer: -1.95%

Question: For CCOc1ncc(C(O)c2ccc(C)cc2)c(OCC)n1 (stereo not given), which growth inhibition is on record?
Answer: -9.8%

Question: With O=C(O)c1ccc(/C=N/NC(=S)Nc2cccc3cccnc23)cc1 as the compound, how does the growth inhibition read?
Answer: -17.1%

Question: With Nc1cccc2c(=O)[nH][nH]c(=O)c12 as the compound, how does the growth inhibition read?
Answer: 22.1%

Question: Which growth inhibition does the source give for CCOC(=O)CC1(C)c2nc(NC(C)=O)sc2Cc2sc(NC(C)=O)nc21 here?
Answer: -15.5%

Question: For COC(=O)C1C(c2ccccc2)C1(C#N)C#N (stereo not given), which growth inhibition is on record?
Answer: 3.3%

Question: Which growth inhibition does the source give for COc1ccc2nc3cc([N+](=O)[O-])ccc3c(Nc3ccc(S(=O)(=O)N=C(N)N)cc3)c2c1 here?
Answer: 53.9%

Question: With C=CCOc1cc(=O)[nH]c2ccccc12 as the compound, how does the growth inhibition read?
Answer: 2.9%

Question: For Cc1cn(C2CC(C)N(CCO)O2)c(=O)[nH]c1=O (stereo not given), which growth inhibition is on record?
Answer: -74.2%

Question: Which growth inhibition does the source give for CC(=O)OC[C@]1(O)CC[C@@]23CC1C[C@@H]2CCC1C(C)(C)CCC[C@@]13C (stereo not given in full) here?
Answer: 64.4%

Question: With CCCCCCCCCCCCCCCCCCN(C)C as the compound, how does the growth inhibition read?
Answer: 25.9%

Question: With Oc1ccccc1C=Nc1ccc(Cl)cc1 as the compound, how does the growth inhibition read?
Answer: 6.85%

Question: With COc1ccccc1/C=C(\C#N)C(=O)O as the compound, how does the growth inhibition read?
Answer: -17.9%

Question: Which growth inhibition does the source give for CCc1cc(C(C)(C)C)cc(C(C)(C)C)c1O here?
Answer: 2.2%

Question: Which growth inhibition does the source give for C/C(=N/NC(=O)CC#N)c1ccccc1 here?
Answer: 0.4%

Question: With O=c1cc(-c2ccccc2Cl)[nH]c2cc3c(cc12)OCO3 as the compound, how does the growth inhibition read?
Answer: -39.8%

Question: With COc1ccc(CN)cc1 as the compound, how does the growth inhibition read?
Answer: -2.6%

Question: Which growth inhibition does the source give for COc1ccc(/C=N/Nc2nc3ccccc3c(=O)n2-c2ccccc2)c(OCc2ccccc2)c1 here?
Answer: 9.85%

Question: For COC(=O)CC(NC(=O)C(Cc1cncn1C(=O)OCc1ccccc1)NC(=O)OCc1ccccc1)C(=O)O (stereo not given), which growth inhibition is on record?
Answer: -4.55%

Question: For C[n+]1c(-c2ccc(Cl)c(Cl)c2)c2cc(N)ccc2c2ccccc21, which growth inhibition is on record?
Answer: 14.4%

Question: Which growth inhibition does the source give for CCCCCCC1N(C(C#N)c2ccccc2)CCCN1C(C#N)c1ccccc1 (stereo not given) here?
Answer: 36.4%

Question: For C[S+](C)CCOC(=O)C(=[N+]=[N-])c1ccc([N+](=O)[O-])cc1, which growth inhibition is on record?
Answer: 59.4%

Question: For NCCCn1[nH]c(=O)c2ncccc2c1=O, which growth inhibition is on record?
Answer: -18.7%

Question: Which growth inhibition does the source give for O=[N+]([O-])c1ccc(/C=C(/c2ccc([N+](=O)[O-])o2)S(=O)(=O)c2ccccc2)o1 here?
Answer: 90.2% (active)

Question: Which growth inhibition does the source give for O=C1OC(c2ccc(Cl)cc2)=N/C1=C\c1c(Cl)cccc1Cl here?
Answer: -13.7%
